# Structures can show the parent of a compound that is named as a salt. ± gives the standard deviation of the averaged measurements.
# Tested on: Saccharomyces cerevisiae BY4741 SeMeCo community
# Test: mean cell size (pixel area) (pixels); higher = larger cells
# Conditions: 10 µM; 24 h; SM minimal medium
# In short: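 For 24 h, 70 µl of yeast culture diluted to OD600 = 0.3 from an overnight preculture at OD600 = 1.0 was kept in SM medium in 384-well plates acoustically predosed with drug, final 10 µM. The strain was Saccharomyces cerevisiae BY4741 forming a fluorescent community of four plasmids, each complementing one auxotrophy and carrying a fluorescent marker. Automated confocal microscopy of paraformaldehyde-fixed cells, analysed in Harmony, provided mean cell pixel area per well, which was averaged over 3 replicates. Same SeMeCo high-content imaging drug screen: Selleck FDA-approved drugs at 10 µM, 24 h in SM medium, 384-well plates, 3 replicates.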
row,SMILES,mean cell size
1,Cn1cc(C2=C(c3cn(C4CCN(Cc5ccccn5)CC4)c4ccccc34)C(=O)NC2=O)c2ccccc21,12.41 ± 0.12
2,N#Cc1nn(-c2c(Cl)cc(C(F)(F)F)cc2Cl)c(N)c1[S+]([O-])C(F)(F)F (centres undefined) [Fipronil],12.3 ± 0.2
3,C[C@@H]1[C@H](O)[C@@H](C)/C=C/C=C/CC/C=C/C=C/C=C/C=C/[C@H](O[C@H]2O[C@@H](C)[C@H](O)[C@@H](N)[C@H]2O)C[C@@H]2O[C@](O)(C[C@@H](O)[C@H](O)CC[C@@H](O)C[C@@H](O)C[C@@H](O)CC(=O)O[C@H]1C)C[C@H](O)[C@H]2C(=O)O [Nystatin (Fungicidin)],9.704 ± 0.046
4,CC(C)(O)C(Cl)(Cl)Cl [Chlorobutanol],12.5 ± 0.16
5,CC(C)N(CCC(C(N)=O)(c1ccccc1)c1ccccn1)C(C)C (centres undefined) [Disopyramide],12.27 ± 0.1
6,COc1ccc2c3c([nH]c2c1)C(C)=NCC3 [Harmaline],12.4 ± 0.34
7,COc1ccc2c(c1)[C@]13CCCC[C@@H]1[C@H](C2)N(C)CC3 [Dextromethorphan hydrobromide hydrate],12.5 ± 0.24
8,CCC1=C[C@H]2CN3CCc4c([nH]c5ccccc45)[C@](C(=O)OC)(C2)[C@H]13 [Catharanthine],12.5 ± 0.19
9,CN1C(=O)COc2c(C(=O)NC3CN4CCC3CC4)cc(Cl)cc21 (centres undefined) [Azasetron HCl],12 ± 0.075
10,CN[C@@H]1[C@@H](O)[C@@H](O[C@@H]2[C@@H](O)[C@H](O[C@H]3O[C@H](CN)CC[C@H]3N)[C@@H](N)C[C@H]2N)OC[C@]1(C)O.CN[C@@H]1[C@@H](O)[C@@H](O[C@@H]2[C@@H](O)[C@H](O[C@H]3O[C@H]([C@@H](C)N)CC[C@H]3N)[C@@H](N)C[C@H]2N)OC[C@]1(C)O.CN[C@@H]1[C@@H](O)[C@@H](O[C@@H]2[C@@H](O)[C@H](O[C@H]3O[C@H]([C@@H](C)NC)CC[C@H]3N)[C@@H](N)C[C@H]2N)OC[C@]1(C)O [Gentamicin Sulfate],12.1 ± 0.15
11,O=c1cccc2n1C[C@@H]1CNC[C@H]2C1 [Cytisine],12.6 ± 0.21
12,C[N+]12CCC(CC1)C(OC(=O)C(O)(c1ccccc1)c1ccccc1)C2 (centres undefined) [Clidinium Bromide],12.4 ± 0.13
13,CCCCCCCCCCCCCCCC[n+]1ccccc1 [Cetylpyridinium Chloride],11.2 ± 0.14
14,C=C(C)[C@H]1Cc2c(ccc3c2O[C@@H]2COc4cc(OC)c(OC)cc4[C@@H]2C3=O)O1 [Rotenone (Barbasco)],12.67 ± 0.1
15,O=C(O[C@H]1C[N+]2(CCCOc3ccccc3)CCC1CC2)C(O)(c1cccs1)c1cccs1 [Aclidinium Bromide],12.59 ± 0.061
16,CC1(C)S[C@@H]2[C@H](N)C(=O)N2[C@H]1C(=O)O [6-Aminopenicillanic acid],12.1 ± 0.25
17,CCN(C)C(=O)Oc1cccc([C@H](C)N(C)C)c1 [Rivastigmine Tartrate],12.38 ± 0.056

row,SMILES,mean cell size
1,CN1[C@@H]2C[C@@H](OC(=O)[C@H](CO)c3ccccc3)C[C@H]1[C@@H]1O[C@@H]12 [Scopolamine HBr trihydrate],12.1 ± 0.18
2,CC(=O)OCC1=C(C(=O)O)N2C(=O)[C@@H](N)[C@H]2SC1 [7-Aminocephalosporanic acid],12.28 ± 0.11
3,CCN(C)C(=O)Oc1cccc([C@H](C)N(C)C)c1 [Rivastigmine],12.7 ± 0.17
4,CC[C@H]1CN2CC[C@]3(C(=O)Nc4ccccc43)[C@@H]2C[C@@H]1/C(=C\OC)C(=O)OC [Rhynchophylline],12.38 ± 0.1
5,C[N+]1(C)[C@@H]2C[C@@H](OC(=O)[C@H](CO)c3ccccc3)C[C@H]1[C@@H]1O[C@@H]12 [Methscopolamine],12.49 ± 0.031
6,C=CCN1C[C@H](C(=O)N(CCCN(C)C)C(=O)NCC)C[C@@H]2c3cccc4[nH]cc(c34)C[C@H]21 [Cabergoline],12.2 ± 0.17
7,CN1c2ccccc2C(NCCCCCCC(=O)O)c2ccc(Cl)cc2S1(=O)=O (centres undefined) [Tianeptine sodium],12.6 ± 0.24
8,CN1[C@@H]2CC[C@H]1C[C@@H](OC(=O)C(CO)c1ccccc1)C2 (some centres undefined) [Atropine sulfate monohydrate],12.26 ± 0.093
9,C[C@@H]1CC[C@H]2[C@@H](C)C(=O)O[C@@H]3O[C@@]4(C)CC[C@@H]1[C@]32OO4 [Artemisinin],12.3 ± 0.3
10,CC(NC(C)(C)C)C(=O)c1cccc(Cl)c1 (centres undefined) [Amfebutamone (Bupropion) HCl],12.5 ± 0.13
11,CNC1CC(N)C(O)C(OC2OC(CO)C(O)C3OC4(OC(C(N)CO)C(O)C(O)C4O)OC23)C1O (centres undefined) [Hygromycin B],11.8 ± 0.24
12,C=CN1CCCC1=O.II [Povidone iodine],12.5 ± 0.22
13,CCCN1C[C@H](CSC)C[C@@H]2c3cccc4[nH]cc(c34)C[C@H]21 [Pergolide Mesylate],12.4 ± 0.25
14,[O-][n+]1ccccc1[S-].[O-][n+]1ccccc1[S-].[Zn+2] [Zinc Pyrithione],15.2 ± 0.23
15,Nc1ccncc1 [4-Aminopyridine],12.2 ± 0.16
16,NC(=O)CN1CCCC1=O [Piracetam],12.47 ± 0.028
17,COc1ccc(C=O)cc1 [p-Anisaldehyde],12.3 ± 0.27

# Source: the supplement of paper PMC8975748
